PubChem BioAssay AID1529 (NMMLSC, 2009)
Out of some 290,000 compounds screened, about 4,200 (1.4%) were called active.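 How the source made its calls: active means binding response more than 3 SD above or below the average of its plate-row segment, actives on both sides; inconclusive means wells at one plate position flagged as instrument error; inactive means the rest.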 Only a selection was taken, and actives are over-represented in it overall.

target: Mitogen-activated protein kinase kinase kinase 3 (Homo sapiens) (UniProt Q99759); assay: compounds raising or lowering MEK5 association with MEKK3 PB1 – biochemical, wildtype MEKK3, multiplex bead flow cytometry, Alexa488-MEK5, primary screen (AID 1529); conditions: bead-based flow cytometry, Alexa488-MEK5 binding to MEKK3; at 10 µM; actives lie on both sides; 0 = blocked by unlabeled MEK5, 100 = vehicle;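 further: Alexa488 bead fluorescence after subtracting the streptavidin-only scavenger bead signal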
Sequence (Q99759 whole entry, looked up): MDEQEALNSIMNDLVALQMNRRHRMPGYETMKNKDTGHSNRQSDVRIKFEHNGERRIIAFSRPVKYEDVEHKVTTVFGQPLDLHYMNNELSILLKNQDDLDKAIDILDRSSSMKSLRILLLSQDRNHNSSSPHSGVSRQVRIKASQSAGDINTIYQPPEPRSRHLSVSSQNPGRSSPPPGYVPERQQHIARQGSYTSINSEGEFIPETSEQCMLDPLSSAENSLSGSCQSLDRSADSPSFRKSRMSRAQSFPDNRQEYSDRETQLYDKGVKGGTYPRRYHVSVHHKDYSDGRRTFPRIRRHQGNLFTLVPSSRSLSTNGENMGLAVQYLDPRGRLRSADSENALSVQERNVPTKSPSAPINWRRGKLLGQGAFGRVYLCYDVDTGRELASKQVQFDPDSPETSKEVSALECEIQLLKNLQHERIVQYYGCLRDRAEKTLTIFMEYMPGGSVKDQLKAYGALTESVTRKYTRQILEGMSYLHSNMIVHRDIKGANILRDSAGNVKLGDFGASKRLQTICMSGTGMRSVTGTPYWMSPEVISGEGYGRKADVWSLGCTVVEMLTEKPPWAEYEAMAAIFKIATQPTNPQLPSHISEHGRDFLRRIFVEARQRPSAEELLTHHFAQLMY

SMILES	binding response (% of control)
COc1cc(C2C(C(=O)Nc3ccc(F)cc3)=C(C)Nc3nc(CCCO)nn32)cc(OC)c1OC (configuration not stated)	104% (inactive)
CCOc1ccccc1NC(=O)C1CCCN(S(=O)(=O)c2ccccc2)C1 (configuration not stated)	100% (inactive)
COc1ccc(C(=O)NC(=S)NC2CCCCC2)cc1	106% (inactive)
COc1ccc(S(=O)(=O)NC(C)C(=O)NCc2ccncc2)cc1Cl (configuration not stated)	99% (inactive)
COc1cccc(NC(=S)N(Cc2ccc(C)cc2)Cc2ccccn2)c1	104% (inactive)
CN(C)/C=C/c1c(C#N)c(=O)ncn1Cc1ccccc1	103% (inactive)
Cc1ccc(C(=O)N/C(=C/c2cccnc2)C(=O)O)cc1	95% (inactive)
O=C(O)c1cccnc1NC1CCCC1	80% [inhibitor] (active)
CC(=O)N1CCN(S(=O)(=O)c2ccc(C)c([N+](=O)[O-])c2)C1C(C)C (configuration not stated)	128% (active)
C/C(=N\NC(=O)CNc1cccc2ccccc12)c1ccc(Br)s1	103% (inactive)
Cc1ccc(C(=O)N2CCC(n3nccc3NC(=O)Nc3cccc(F)c3)CC2)cn1	96% (inactive)
O=c1c2ccccc2c(-c2ccc(Br)cc2)nn1Cc1ccccc1	109% (inactive)
COc1ccc(CNC(=O)C2CCN(S(C)(=O)=O)CC2)cc1	39% [inhibitor] (active)
O=c1cc(N2CCN(Cc3ccccc3)CC2)c(-c2ccccc2)n[nH]1	101% (inactive)
Cc1ccc(S(=O)(=O)N(C)CC(=O)OCC(=O)Nc2ccccc2)cc1	94% (inactive)
O=C(Nc1ccc(O)cc1)c1ccc(NC(=O)c2ccco2)cc1	101% (inactive)
Cc1ccc(-c2nnc(CN3CCN(C)CC3)o2)cc1	112% (inactive)
COc1ccccc1N=C(C)C1=C(O)COC1=O	81% [inhibitor] (active)
COc1ccc(-n2cc(-c3ccccc3)c3c(=S)nc[nH]c32)cc1	101% (inactive)
O=C(N/N=C/c1cccnc1)c1cc2ccccc2cc1O	99% (inactive)
O=C(NC(Cc1c[nH]c2ccccc12)C(=O)O)/C(=C/c1ccco1)NC(=O)c1ccccc1 (configuration not stated)	101% (inactive)

SMILES	binding response (% of control)
CCOC(=O)c1sc2nc(C)nc(SCC(N)=O)c2c1C	132% (active)
CCN1/C(=C/c2ccc3ccc(C)cc3[n+]2CC)Sc2ccccc21	95% (inactive)
CCCCN1C(=O)/C(=C(/C#N)C(N)=O)c2ccccc21	146% (active)
CN1CCN(CCNC(=O)Nc2ccccc2[N+](=O)[O-])CC1	104% (inactive)
NS(=O)(=O)c1ccc2nc(NC(=O)C3=COCCO3)sc2c1	100% (inactive)
CCOC(=O)Cc1csc(NC(=O)CSc2ccc(Br)cc2)n1	107% (inactive)
CN(c1ccccc1)c1ccc(/C=c2\s/c(=C(/C#N)C(=O)C(C)(C)C)n(Cc3ccco3)c2=O)cc1	47% [inhibitor] (active)
CC(=O)C1=C(O)C(=O)N(c2ccc(Br)cc2)C1c1ccc([N+](=O)[O-])cc1 (configuration not stated)	98% (inactive)
O=C(NCc1ccco1)c1ccc(Cn2c(=O)c3sccc3n(Cc3ccc(F)cc3)c2=O)cc1	115% (inactive)
COc1cccc(CNC(=O)CCC2CCCN(C(=O)c3ccc(F)c(Cl)c3)C2)c1 (configuration not stated)	99% (inactive)
CS(=O)(=O)Nc1cccc(C2=NN(S(=O)(=O)c3ccccc3)C(c3cccs3)C2)c1 (configuration not stated)	95% (inactive)
COC(=O)c1cc(C(=O)OC)cc(N2C(=O)CC(N3CCN(c4ccccc4)CC3)C2=O)c1 (configuration not stated)	103% (inactive)
COc1cccc(NC(=S)NCCCN2CCOCC2)c1	140% (active)
COCOc1cc(O)c(C(=O)/C=C/c2ccc(OCOC)c(OCOC)c2)c(OCOC)c1	104% (inactive)
CCOC(=O)c1sc2nc(C)[nH]c(=O)c2c1C	97% (inactive)
C=CCOc1ccc(/C=C2/C(=O)ON=C2C)cc1OCC	104% (inactive)
Cc1c(CN2CC[C@@H](N3CCN(c4ccccn4)CC3)[C@H](O)C2)[nH]c2ccc(F)cc12	104% (inactive)
Cc1ncc(CC(=O)n2cc(C(=O)c3cc(Cl)ccc3O)cn2)s1	109% (inactive)
O=C(O)CSc1nnc(-c2ccc3c(c2)OCO3)n1-c1ccccc1	103% (inactive)
O=[N+]([O-])c1ccccc1/C=C/CN1CCC(O)CC1	105% (inactive)
COc1cc(NC(=O)CN2C(=O)NC(C)(c3ccc(OC(F)F)cc3)C2=O)cc(OC)c1OC (configuration not stated)	100% (inactive)

SMILES	binding response (% of control)
CC(C)CC(=O)NC(=S)Nc1cc(C(=O)O)ccc1Cl	132% (active)
COc1cc(NC(=S)NCc2ccco2)c(OC)cc1Cl	71% [inhibitor] (active)
CC(C)(C)c1nnc(NC(=O)C2c3ccccc3Oc3ccccc32)s1	45% [inhibitor] (active)
COc1cccc(NC(=O)COc2cc(C)cc3oc(=O)cc(C)c23)c1	103% (inactive)
Cc1cccnc1NC(=O)Cn1c(=O)oc2ccccc21	103% (inactive)
CC(=O)c1c(C)oc2ccc(NS(=O)(=O)c3ccc(C(=O)O)cc3)cc12	99% (inactive)
CCOC(=O)C1CCN(C(=O)c2ccccc2N(C)S(=O)(=O)c2ccccc2)CC1	105% (inactive)
COc1ccccc1CNC(=O)C1CCN(C(=O)[C@@H]2Cc3ccccc3CN2)CC1	101% (inactive)
Cc1ccccc1Cn1c(=O)[nH]c2ccccc21	52% (inactive)
COc1cccc(/C=N/NC(=O)c2[nH]nc3c2CCc2ccccc2-3)c1O	102% (inactive)
NC(=O)C1CCN(C(=O)CC2C(=O)NCCN2Cc2cccc(Oc3ccccc3)c2)CC1 (configuration not stated)	101% (inactive)
Cc1cc(=O)[nH]c(SCc2cc(Cl)ccc2OC(F)F)n1	103% (inactive)
N/C(=N\OS(=O)(=O)c1cccc([N+](=O)[O-])c1)c1ccncc1	145% (active)
O=C(NCC1CCCCC1)c1cc(S(=O)(=O)N2CCCCC2)ccc1N1CCOCC1	4% [inhibitor] (active)
Cc1cc(C)cc(N(CC(=O)N2CC=C(c3ccccc3)CC2)S(=O)(=O)c2c(C)noc2C)c1	112% (inactive)
Cn1c(SCC(=O)N2CCCC2)nnc1-c1ccc2c(c1)OCO2	100% (inactive)
COc1ccc(CNC(=O)[C@@H]2CC=C[C@@H]3CCN(C4CC4)C(=O)[C@@H]32)cc1	101% (inactive)
O=c1[nH]snc1-c1c(Cl)cccc1Cl	105% (inactive)
CCOC(=O)c1cc2occc2n1CC(=O)NC1CCC(C)CC1 (configuration not stated)	104% (inactive)
O=C(CSc1ccc(C(F)(F)F)cc1[N+](=O)[O-])NCCOc1ccccc1	94% (inactive)
